This is an account of results in PubChem BioAssay (NCI).

Assay in all cases: NCI-60 one-dose screen, 48 h (100 = growth as untreated, 0 = no growth, -100 = all killed)
The test system of one assay is HT29 colon. Particulars: 10 µM unless noted.
The subject of another assay is SNB-75 CNS. The following applies: 10 µM unless noted.
A further assay has as its system SNB-19 CNS. Particulars: 10 µM unless noted.
Another assay relates to U251 CNS. The following applies: 10 µM unless noted.
The test system of the next assay is PC-3 prostate. The following applies: 10 µM unless noted.
For another assay, the system named is SK-MEL-5 melanoma. The following applies: 10 µM unless noted.
A further assay deals with UACC-62 melanoma. The following applies: 10 µM unless noted.
Another assay relates to LOX IMVI melanoma. The following applies: 10 µM unless noted.
The next assay relates to SK-MEL-28 melanoma. The following applies: 10 µM.
The next assay concerns SK-MEL-2 melanoma. Particulars: 10 µM unless noted.
For another assay, the system named is SN12C renal. The following applies: 10 µM unless noted.
Another assay deals with UO-31 renal. The following applies: 10 µM unless noted.
For the next assay, the system named is TK-10 renal. Particulars: 10 µM unless noted.
A further assay concerns ACHN renal. The following applies: 10 µM unless noted.
The next assay deals with CAKI-1 renal. The following applies: 10 µM unless noted.
The next assay has as its system A498 renal. Particulars: 10 µM unless noted.
A further assay relates to CCRF-CEM leukemia. Particulars: 10 µM unless noted.
A further assay deals with MOLT-4 leukemia. Particulars: 10 µM unless noted.
Another assay concerns SR leukemia. Particulars: 10 µM unless noted.

The panel holds about 83,000 compounds, 20% with a hit somewhere; the sample as a whole holds those more often.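 48-hour exposure, single concentration, 96-well plates; percent growth endpoint where 0 means no net growth. Active: below 10.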 A number with no mark means an inactive call. Activity calls are given as the source filed them.

As for `O=Cc1c(OCc2cnnn2CC(=O)Nc2ccc(Cl)cc2)ccc2ccccc12`, the growth was 107% with HT29 colon; 81.3% with SNB-75 CNS; 93.8% in the assay on SNB-19 CNS; 101% with U251 CNS; 105% in the assay on PC-3 prostate; 100% with SK-MEL-5 melanoma. Besides, the growth is 87% in the assay on UACC-62 melanoma; 99.5% in the assay on LOX IMVI melanoma; 102% in the assay with SK-MEL-28 melanoma; 102% in the assay with SK-MEL-2 melanoma; 97.3% in the assay with SN12C renal; 73.2% with UO-31 renal. Further, the growth was 118% in the assay on TK-10 renal; 94.9% in the assay on ACHN renal; 94% in the assay with CAKI-1 renal; 96.7% in the assay on A498 renal; 110% with CCRF-CEM leukemia; 90.7% in the assay on MOLT-4 leukemia. The growth in the assay on SR leukemia was 90.5%.
In the case of `CCn1c(SCC(=O)Nc2cc(C(F)(F)F)ccc2Cl)nc2ccccc2c1=O`, the growth in the assay on HT29 colon was 15.7%; in the assay on SNB-75 CNS it was 13.4%; in the assay on SNB-19 CNS, 93.5%; with U251 CNS, 47.9%; with PC-3 prostate, 17.5%; in the assay on SK-MEL-5 melanoma, 25.7%. Further, the growth in the assay with UACC-62 melanoma is -79.1% (active); in the assay with LOX IMVI melanoma, -7.15% (active); in the assay with SK-MEL-28 melanoma, -28.6% (active); with SK-MEL-2 melanoma it was 87.3%; with SN12C renal it was 57.1%; with UO-31 renal, 22.7%. Further, the growth in the assay with TK-10 renal is 33.7%; in the assay on ACHN renal, 39.1%; with CAKI-1 renal, 48.4%; in the assay on A498 renal, 35.6%; in the assay on CCRF-CEM leukemia, -3.31% (active); in the assay with MOLT-4 leukemia, -7.72% (active). For the same compound, the growth with SR leukemia was -16.2% (active).
In the case of `COc1ccc(-c2cc(=O)c3c(OC)c4ccoc4c(/C=C/C=O)c3o2)cc1`, the growth with HT29 colon is 79.1%; with SNB-75 CNS, -1.37% (active); in the assay on SNB-19 CNS, 49%; with U251 CNS, 16.4%; in the assay with PC-3 prostate it was 21.3%; in the assay with SK-MEL-5 melanoma, 32.1%. Further, the growth was 67.1% in the assay with UACC-62 melanoma; -11.8% (active) with LOX IMVI melanoma; 89.1% with SK-MEL-28 melanoma; 75.4% in the assay with SK-MEL-2 melanoma; 13% with SN12C renal; 44.1% in the assay on UO-31 renal. Further, the growth was 68.7% in the assay with TK-10 renal; 75.4% in the assay with ACHN renal; 95.1% with CAKI-1 renal; 78.8% with A498 renal; 0.782% (active) with CCRF-CEM leukemia; -8.67% (active) in the assay on MOLT-4 leukemia. Further, the growth in the assay on SR leukemia was -8.77% (active).
Turning to `CC(=Nc1ccccc1)C1=C(O)C(Cc2ccc(F)cc2)NC1=O` (stereo not given), the growth with HT29 colon is 2.78% (active); in the assay on SNB-75 CNS, 17.9%; with SNB-19 CNS, 42.4%; with U251 CNS it was 28.2%; with PC-3 prostate, 18.3%; in the assay on SK-MEL-5 melanoma, 25.1%. Besides, the growth with UACC-62 melanoma is 23.5%; in the assay on LOX IMVI melanoma, 36.2%; in the assay with SK-MEL-28 melanoma, 45.3%; in the assay on SK-MEL-2 melanoma, 17.6%; with SN12C renal it was 49.1%; in the assay with UO-31 renal it was 44.3%. Also, the growth is 41.9% in the assay with TK-10 renal; 50.9% in the assay with ACHN renal; 33.6% in the assay on CAKI-1 renal; 19.3% with A498 renal; 10.7% with CCRF-CEM leukemia; 14.5% in the assay on MOLT-4 leukemia. In addition, the growth in the assay on SR leukemia is 6.59% (active).
As to `CCN(CC)CCCNc1ccnc2cc3ccccc3cc12`, the growth was 74.6% in the assay on HT29 colon; 36.6% in the assay on SNB-75 CNS; 71.3% with SNB-19 CNS; 46.8% in the assay with U251 CNS; 60.7% in the assay with PC-3 prostate; 50.6% with SK-MEL-5 melanoma. In addition, the growth was 69.8% with UACC-62 melanoma; 53.9% in the assay with LOX IMVI melanoma; 65.3% in the assay on SK-MEL-28 melanoma; 57% in the assay with SK-MEL-2 melanoma; 87.6% in the assay on SN12C renal; 106% in the assay with UO-31 renal. The growth in the assay on TK-10 renal was 83.8%; with ACHN renal, 70.7%; with CAKI-1 renal, 75.3%; with A498 renal, 94%; with CCRF-CEM leukemia it was 91.1%; in the assay with MOLT-4 leukemia it was 87.3%. In addition, in the assay with SR leukemia, the growth was 77.5%.
Take `Nc1ccn(C2O[C@H](CO)[C@@H](O)[C@H]2O)c(=O)n1` (stereo not given in full): the growth with HT29 colon is 106%; in the assay with SNB-75 CNS, 76.9%; in the assay on SNB-19 CNS it was 101%; with U251 CNS it was 48.9%; with PC-3 prostate, 85.6%; in the assay on SK-MEL-5 melanoma it was 89.9%. The growth with UACC-62 melanoma is 95.9%; with LOX IMVI melanoma, 75.5%; with SK-MEL-28 melanoma, 76.4%; in the assay on SK-MEL-2 melanoma, 110%; in the assay on SN12C renal it was 54.9%; in the assay with UO-31 renal it was 100%. For the same compound, the growth was 125% with TK-10 renal; 79.5% in the assay on ACHN renal; 91.3% in the assay with CAKI-1 renal; 106% in the assay on A498 renal; 29.2% in the assay with CCRF-CEM leukemia; 57.1% with MOLT-4 leukemia. For the same compound, the growth in the assay on SR leukemia was 2.99% (active).
For `O=C(O)CCCN1C(=O)C2C3CCC(C3)C2C1=O` (stereo not given), the growth was 100% in the assay with HT29 colon; 95.8% with SNB-75 CNS; 104% in the assay with SNB-19 CNS; 104% in the assay on U251 CNS; 106% in the assay with PC-3 prostate; 101% in the assay on SK-MEL-5 melanoma. The growth in the assay on UACC-62 melanoma was 97%; in the assay on LOX IMVI melanoma, 103%; with SK-MEL-28 melanoma, 113%; in the assay on SK-MEL-2 melanoma it was 101%; in the assay with SN12C renal, 103%; in the assay on UO-31 renal, 90.5%. Moreover, the growth is 98.2% with TK-10 renal; 109% with ACHN renal; 97.2% with CAKI-1 renal; 105% in the assay on A498 renal; 108% in the assay on CCRF-CEM leukemia; 104% in the assay with MOLT-4 leukemia. Further, the growth in the assay with SR leukemia was 112%.
For the compound `COc1ccc(OC)c(N(CCN2C(=O)c3ccccc3C2=O)C(=O)CCl)c1`, the growth in the assay with HT29 colon was 12.5%; in the assay on SNB-75 CNS, 87.4%; with SNB-19 CNS it was 114%; with U251 CNS, 60.9%; in the assay with PC-3 prostate, 31.9%; in the assay on SK-MEL-5 melanoma it was 94%. The growth with UACC-62 melanoma is 70.5%; in the assay on LOX IMVI melanoma, -11.8% (active); in the assay with SK-MEL-28 melanoma it was 100%; with SK-MEL-2 melanoma, 72.3%; with SN12C renal, 90.5%; with UO-31 renal, -92.1% (active). Also, the growth in the assay with TK-10 renal was 110%; in the assay with ACHN renal, 78.8%; in the assay on CAKI-1 renal it was 29.9%; in the assay with A498 renal it was 72.4%; with CCRF-CEM leukemia, -57.4% (active); with MOLT-4 leukemia, 54.6%. In addition, in the assay with SR leukemia, the growth is -48.6% (active).
Take `CN1CCN(Cc2ccc(NC(=O)c3[nH]ncc3Nc3cc(OC4CCCC4)ncn3)cc2)CC1`: the growth in the assay with HT29 colon is 14.3%; in the assay with SNB-75 CNS, 61.7%; with SNB-19 CNS, 59.8%; in the assay on U251 CNS, 41.1%; in the assay with PC-3 prostate it was 8.34% (active); in the assay with SK-MEL-5 melanoma it was 14.5%. For the same compound, the growth was 29.2% in the assay with UACC-62 melanoma; 17.9% with LOX IMVI melanoma; 53.1% with SK-MEL-28 melanoma; 49.4% in the assay on SK-MEL-2 melanoma; 24.9% with SN12C renal; 25.8% in the assay on UO-31 renal. Also, the growth was 88.3% in the assay on TK-10 renal; 8.8% (active) in the assay on ACHN renal; 19.2% with CAKI-1 renal; 49.6% in the assay on A498 renal; 5.67% (active) with CCRF-CEM leukemia; 5.56% (active) in the assay with MOLT-4 leukemia. For the same compound, the growth in the assay with SR leukemia is 4.42% (active).
Turning to `Clc1ccc(Nc2nnc(-c3ccc4c(c3)OCO4)o2)cc1`, the growth is 95% in the assay with HT29 colon; 121% in the assay on SNB-75 CNS; 99% in the assay with SNB-19 CNS; 102% in the assay with U251 CNS; 107% in the assay on PC-3 prostate; 104% in the assay with SK-MEL-5 melanoma. Further, the growth in the assay with UACC-62 melanoma was 88.9%; in the assay on LOX IMVI melanoma, 89.9%; in the assay with SK-MEL-28 melanoma, 114%; in the assay with SK-MEL-2 melanoma it was 102%; with SN12C renal, 96.6%; with UO-31 renal it was 86.9%. The growth in the assay with TK-10 renal is 94.6%; in the assay with ACHN renal, 102%; in the assay on CAKI-1 renal, 98.4%; with A498 renal, 97.5%; in the assay with CCRF-CEM leukemia, 100%; in the assay with MOLT-4 leukemia, 82.7%. Moreover, the growth in the assay with SR leukemia was 83.4%.
